Results: PubChem BioAssay AID1063 (University of Pittsburgh Molecular Library Screening Center, 2008)
The whole screen tested about 200,000 compounds, of which about 18,000 (9%) were called active. Cut-off read from the data, not from the text of the source: active = inhibition above about 50%; inactive = the rest. For the sample, actives were picked, then their nearest neighbours and some compounds at random.

Experiment: Leishmania major promastigote growth inhibition, primary screen (AID 1063);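 note: promastigotes grown with compound for 44 hours at 28 °C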
Details: Leishmania major promastigotes, resazurin fluorescence viability; at 10 µM; active compounds read high

SMILES | inhibition
CC(C)c1nc(-c2ccccn2)no1 | -3.52% (inactive)
Cc1cc([N+](=O)[O-])nn1Cc1ccc(F)cc1 | 10.1% (inactive)
CCNC(=O)N1c2ccccc2Sc2ccccc21 | 4.94% (inactive)
Cc1ccc(CN2CCN(Cc3ccc(OCCO)cc3)CC2CCO)o1 (configuration not stated) | -4.28% (inactive)
CCN(CC)CCCNC(=O)Cn1cnc2sc(C)c(S(=O)(=O)N3CCN(c4ncccn4)CC3)c2c1=O | 1.29% (inactive)
O=C(CN1CCN(C/C=C/c2ccccc2)CC1)Nc1ccc(F)cc1F | 77.3% (active)
CCN(CC)c1ccc2c(Nc3ccccc3)c(C=O)c(=O)oc2c1 | -4.13% (inactive)
CC(CO)NCC12CC3CC(CC(C3)C1)C2 (configuration not stated) | 7.47% (inactive)
Cc1ccnc2nc(C(=O)OCC(=O)N(CC(C)C)CC(C)C)nn12 | 4.48% (inactive)
CNS(=O)(=O)c1ccc(N2CCCC2=O)c([N+](=O)[O-])c1 | -4.3% (inactive)
C=CCNc1nc(Nc2ccc(Cl)cc2)nc(OC)n1 | 41.2% (inactive)
CCC(C)(C)NC(=O)C1c2ccccc2Oc2ccccc21 | 1.22% (inactive)
CCOc1ccc(Nc2oc(Cc3ccccc3)nc2C#N)cc1 | 99.7% (active)
CS(=O)(=O)c1ccc2nc(NC(=O)c3ccc(Cl)nc3)sc2c1 | 3.2% (inactive)
COC(=O)c1onc(-c2c(OC)cc(OC)cc2OC)c1C(=O)OC | -8.2% (inactive)
CCCC1NC(=S)NC(C)=C1C(C)=O (configuration not stated) | -12.4% (inactive)
CC(OC(=O)c1ccc2ccccc2n1)C(=O)c1ccccc1 (configuration not stated) | -9.05% (inactive)
Cc1ccc(C(=O)N2CCN(S(=O)(=O)N3CCOCC3)CC2)cc1 | -2.24% (inactive)
COc1ccc(C2=NN(C(=O)CCC(=O)O)C(c3cccs3)C2)cc1OC (configuration not stated) | -5.57% (inactive)
Cc1cccc(NC(=O)Nc2ccc3c(c2)OCO3)n1 | -1.54% (inactive)
CC(=O)c1ccc(NC(=O)C(C)NCc2ccc(Cl)cc2)cc1 (configuration not stated) | -2.38% (inactive)

SMILES | inhibition
CCCCNCc1ccc(SC)cc1 | 76.3% (active)
CC1(C)C2CC=C(/C=N/NC(=O)c3ccc(Cl)cc3)C1C2 (configuration not stated) | 96% (active)
CN(C)C(=O)CSc1n[nH]c(-c2ccco2)n1 | -3.34% (inactive)
COc1cc(OC)cc(-c2nc3nc(C)c(CCC(=O)NCc4ccco4)c(C)n3n2)c1 | 2% (inactive)
Cn1nc(-c2ccc(N3CCOCC3)c(NC(=O)c3ccccc3)c2)c2ccccc2c1=O | 77% (active)
O=C1c2ccccc2C2=Nc3ccccc3SC(c3ccccc3F)C12 (configuration not stated) | 98.3% (active)
CC(C)N1CCC(N2CCN(Cc3cccnc3)CC2CCO)CC1 (configuration not stated) | -2.03% (inactive)
O=C(COC(=O)Cn1cnc2ccccc2c1=O)NCc1ccccc1Cl | 1.11% (inactive)
Cc1ccccc1-n1cc(CNC(=O)CC2C(=O)NCCN2C/C=C/c2ccccc2)cn1 (configuration not stated) | -1.38% (inactive)
Cc1ccc(-c2nc(C#N)c(NCCCn3ccnc3)o2)cc1 | 2.16% (inactive)
CCCCCc1ccc(-c2ccc(OCC)cc2)nc1 | -7.26% (inactive)
COc1cccc(C(=O)N2CCCC(CCC(=O)NCc3ccc(F)c(F)c3)C2)c1 (configuration not stated) | 6.37% (inactive)
CCCSC(=S)NC1CCS(=O)(=O)C1 (configuration not stated) | 100% (active)
CC(NC(=O)COC(=O)c1cc(=O)[nH]c2ccccc12)c1ccccc1 (configuration not stated) | -4.71% (inactive)
COC(=O)Cc1c(O)ccn(Cc2cccc(C(F)(F)F)c2)c1=O | -15.9% (inactive)
CCN(CC)c1ccc(C(=O)c2cnc(/N=C/N(C)C)s2)cc1 | 0.96% (inactive)
Cc1nn(C)c(C)c1S(=O)(=O)N1CCC(CO)(Cc2ccc(Cl)cc2)CC1 | 2.5% (inactive)
COc1ccc(Cc2nnc(NC(=O)c3cc(OC)c(OC)c(OC)c3)s2)cc1OC | -2.97% (inactive)
COc1cccc(-c2ccc(C#N)c(SCC(=O)NCCc3ccc(Cl)cc3)n2)c1 | 50.9% (active)
CCCOC1CCCN(Cc2cn(C)nc2-c2ccccc2F)C1 (configuration not stated) | -5.85% (inactive)
O=C(CSc1cccc[n+]1[O-])c1ccc(-c2ccccc2)cc1 | -8.44% (inactive)

SMILES | inhibition
Cc1cc(-c2nnc(CCC(=O)NC(c3ccccc3)c3ccccc3)o2)no1 | 5.43% (inactive)
Cc1cccc(-n2cnc(C(=O)NNC(=S)Nc3ccccc3)c2)n1 | 87% (active)
O=C(NCCCN1CCN(Cc2ccccc2)CC1)C1CCN(S(=O)(=O)N2CCCC2)CC1 | -6.76% (inactive)
Cc1c(CCO)sc[n+]1CC(=O)OC12CC3CC(CC(C3)C1)C2 | 30.7% (inactive)
COC(=O)C1C(=O)NCC1c1ccc(C)cc1 (configuration not stated) | 6.72% (inactive)
COc1ccc(/C=C2/SC(=O)N(CCCCCC(=O)Nc3ccccc3C(=O)O)C2=S)cc1 | -8.92% (inactive)
Cc1nc2cc(NCc3cccs3)ccc2n1C | 9.59% (inactive)
CCOC(=O)Cn1c(=O)oc2cc(S(=O)(=O)N(C)Cc3ccco3)ccc21 | 98.7% (active)
COc1ccc(CCNC(=O)COC(=O)C2CCCCC2)cc1 | -2.53% (inactive)
C/C(=N\NC(=O)c1cccnc1)c1ccc(-n2ccnc2)cc1 | -1.06% (inactive)
COc1cc(S(=O)(=O)N2CCOCC2)ccc1NC(=O)COc1ccc(N(C)S(=O)(=O)c2ccc(C)cc2)cc1 | 94% (active)
COc1cccc(CNC(=O)CCC2CCCN(C(=O)c3ccoc3C)C2)c1 (configuration not stated) | -4.54% (inactive)
CC(=O)Nc1nc2ccccc2n1Cc1ccc(C)cc1 | 88.6% (active)
CC(NCc1nc2ccccc2n1C)C12CC3CC(CC(C3)C1)C2 (configuration not stated) | 12.4% (inactive)
O=C(CSCc1ccc(Cl)cc1)N1CCCCC1 | -3.7% (inactive)
Cc1ccc2c(c1)C(O)(CC(=O)c1cccc(-n3cccc3)c1)C(=O)N2 (configuration not stated) | 0.06% (inactive)
O=S(=O)(O)c1nc2ccccc2n1Cc1ccc(Cl)cc1 | -5.39% (inactive)
COc1ccc(CCNc2nc(-c3cccc(NC(C)=O)c3)cs2)cc1OC | 3.47% (inactive)
Cc1nc2c(-c3ccc(F)cc3)c(C)nn2c(C)c1CCC(=O)NCc1ccco1 | -2.49% (inactive)
COc1ccc(Cl)cc1N(CC(=O)N1CCCCC1)S(C)(=O)=O | -4.47% (inactive)
